This note sets out measurements from PubChem BioAssay AID624202 (National Center for Advancing Translational Sciences (NCATS), 2012).

Molecules are shown by their SMILES. In all, about 380,000 compounds went through this assay and about 4,000 (1.1%) were called active. Inconclusive results (about 3%) are left out. Calls follow the shape of the dose curve; as a rule, active = well fitted activation curve with a large enough effect; inconclusive = small, poorly fitted or top-dose-only effect; inactive = no such curve, though single readings can be large or run the other way. The entries come from a sample that favours actives as a whole. Entries that show only a call come without a potency.
Potency is read from the fitted curve at half-maximal effect.

This experiment is described as follows: qHTS Assay to Identify Small Molecule Activators of BRCA1 Expression. Also: nearly all actives have a fitted effect of over 80% in size. Particulars: MCF7-BRCA1-FFLuc reporter, luminescence, 48 h; series mostly up to 46.1 µM. The text has this:
Functionally, BRCA1 has been implicated in a wide array of cellular activities, including DNA damage repair, cell-cycle checkpoint control, growth inhibition, apoptosis, transcriptional regulation, chromatin remodeling, protein ubiquitylation, and mammary stem cell self-renewal and differentiation. Reduction in BRCA1 levels is associated with an increase in tumor growth and resistance to anti-estrogenic agents, such as tamoxifen, while an increase in BRCA1 expression leads to cell growth arrest and apoptosis. […] The frequent loss of BRCA1 expression in invasive breast cancers in the absence of somatic mutation has been attributed to numerous mechanisms, including hypermethylation of the BRCA1 promoter, exaggerated ubiquitylation of BRCA1 protein, and improper intracellular localization. […] Basal-like breast cancers (BLBCs) are associated with an aggressive clinical course, resistance to chemotherapy, and typically lack expression of estrogen receptor (ER), progesterone receptor (PR), and epidermal growth factor receptor 2 (HER2). BLBCs account for 10-17% of all breast cancers, have few therapeutic options, and are considered the biggest unmet need in the treatment of breast cancer. Conversely, tumors which maintain expression of functional BRCA1 are almost uniformly luminal type cancers, and are accordingly associated with more indolent clinical courses, responsiveness to endocrine therapies, and improved survival.
As such, it is possible that an increase in BRCA1 expression would enable cellular differentiation and restore tumor suppressor function, resulting in delayed tumor growth and less aggressive, more treatable breast cancers. The long term goal of this proposal is to develop a novel prevention or therapeutic agent for breast cancer patients. To accomplish this goal, the overall objective of this proposal is to access the resources provided by the NIH Molecular Libraries Roadmap Initiative and the Molecular Libraries Probe Production Centers Network (MLPCN) to discover and develop new chemical activator probes that will increase BRCA1 expression and function.
NIH Molecular Libraries Probe Production Network [MLPCN]
NIH Chemical Genomics Center [NCGC]
PI Name: Lisa Harlan-Williams, University of Kansas Medical Center
5microl of MCF7-BRCA1-FFLuc cell suspension (400 cells/microl in phenol-red free MEM) are dispensed into Greiner white solid bottom 1536-well assay plates, yielding a final well density of 2000 cells/well. Plates are incubated for 2 hours at 37 degrees C in 5% humidified CO2 to allow cell attachment. Compounds are then transferred via Kalypsys pin tool equipped with 1536-pin array (10nl slotted pins, V&P Scientific, San Diego, CA). The plates are then incubated at 37 degrees C in 5% humidified CO2 for 48 hours. The NCGC in-house luciferase substrate reagent, Buglite, is then added (2.5microl) and plates incubated for 15 minutes, before being transferred to a ViewLux high-throughput CCD imager (PerkinElmer) wherein single end-point measurements of luminescence are acquired using a clear filter. The positive control compound, genistein, will be pinned into dedicated control columns on each plate, including a 16-point 1:3 titration in duplicate, as well as a 10microM maximum activation control, allowing for the normalization of screening activity. DMSO will be pinned into a separate column as a negative control.
All screening operations will be performed on a fully integrated robotic system (Kalypsys, San Diego, CA) containing one RX-130 and two RX-90 anthropomorphic robotic arms (Staubli, Duncan, SC). Library plates will be screened starting from the lowest and proceeding to the highest concentration. Vehicle-only plates, with DMSO being pin-transferred to columns 5-48, will be inserted uniformly at the beginning and the end of each library in order to monitor and record any shifts in the background, which can be affected by reagent dispensers or loss in enzyme activity over time. […]
As for `O=C(OCc1ccc(-c2ccccc2)cc1)c1cccc(O)c1`, the Potency result was “inactive”.

Take `Cc1ccc(S(=O)(=O)n2nc(-c3ccc(Cl)cc3)nc2NCc2ccccc2)cc1`: the Potency result was “inactive”.

Take `COc1ccc(C2Nc3ccc(NC(=O)COC(C)=O)cc3C(=O)N2Cc2ccccc2)cc1COc1ccc(NC(C)=O)cc1` (configuration not stated): the Potency result was “inactive”.

Consider `CSCCNC(=O)c1ccc2nc(Cc3ccccc3F)oc2c1`, for which the Potency was 12.6 µM (active).

For `Nc1ccc(/C=C/c2ccnc3ccccc23)c([N+](=O)[O-])c1`, the Potency entry is “inactive”.

Regarding `O=C(Nc1ccc([N+](=O)[O-])cc1)C1CC12CCC2` (configuration not stated), the Potency entry is “inactive”.

Consider `COc1ccccc1OCCNC(=O)CCNC(=O)c1ccccc1Cl`, for which the Potency entry was “inactive”.

Turning to `CC(=O)Nc1ccc(NC(=O)C2CCCN(S(=O)(=O)c3ccc4c(c3)CCCC(=O)N4)C2)cc1` (configuration not stated), the Potency result was “inactive”.

Take `COc1ccc(S(=O)(=O)NCc2cccn2Cc2cccc(C)c2)cc1Cl`: the Potency entry is “inactive”.

With `CSc1ccc(CCNC(=O)c2cnn(-c3ccccc3)c2-n2cccc2)cc1`, the Potency entry is “inactive”.

As to `CCC(C)N(c1ccc(/C=C/c2ccnc3ccccc23)cc1)C(C)CC` (configuration not stated), the Potency entry was “inactive”.

Turning to `Cc1cccc(NC(=O)CSCC(=O)Nc2nnc(C3CC3)s2)c1`, the Potency result was “inactive”.

On to `CN(CCOc1ccc(CC2SC(=O)NC2=O)cc1)c1ccccn1` (configuration not stated), for which the Potency result was “inactive”.

As for `CC(=O)Nc1ccc2nc(SCCOc3cc(C)cc(C)c3)sc2c1`, the Potency entry is “inactive”.

Turning to `COc1ccc(CN2C(=O)C(C)S/C2=N/N=C/c2ccco2)cc1` (configuration not stated), the Potency is 11.2 µM (active).

In the case of `Nc1nc(COC(=O)CCC(=O)c2ccc(Cl)cc2)nc(Nc2ccccc2)n1`, the Potency result is “inactive”.

As to `COc1ccccc1CNC(=O)CCCCn1c(=O)c2ccccc2n(CC(=O)Nc2cc(Cl)ccc2C)c1=O`, the Potency result was “inactive”.

`COc1ccc2c(c1)CCc1c(C(=O)N3CCc4ccccc4C3)noc1-2`: the Potency result is “inactive”.

On to `COCn1c(COc2ccccc2)nc2ccccc21`, for which the Potency was 12.6 µM (active).

For the molecule `O=C(CCCCn1c(=O)c2ccccc2n(CC(=O)Nc2cccc(C(F)(F)F)c2)c1=O)NCc1ccc2c(c1)OCO2`, the Potency result was “inactive”.

As to `CC(=O)Nc1cccc(-c2cnc3ccccc3n2)c1`, the Potency was 3.98 µM (active).

Take `COc1ccc(-n2nnc(-c3nsc(NC(=O)c4ccc(C)c(C)c4)n3)c2C)cc1Cl`: the Potency result is “inactive”.

On to `O=C(Nc1ccc(CSc2ccccc2)cc1)c1ccc(CN2CCOCC2)cc1`, for which the Potency entry is “inactive”.

For the molecule `CCn1cc2nc(SCc3cccc(F)c3)n(CCc3ccccc3)c(=O)c2n1`, the Potency result was “inactive”.

In the case of `CCc1ccc(CNC(=O)c2cc3cc4ccc(OC)cc4nc3o2)cc1`, the Potency entry is “inactive”.

For the molecule `Cc1ccc(NC(=O)c2csc3c2CCCC3)cc1`, the Potency was 12.6 µM (active).

With `CCCCOc1ccc(C(=O)Nc2cccc(-c3nc4ccccc4o3)c2C)cc1`, the Potency entry is “inactive”.

For `Cn1c(=O)nc2n(-c3ccc(Br)cc3)c3cccc(Cl)c3cc-2c1=O`, the Potency entry was “inactive”.

In the case of `OC(CBr)C[n+]1cccc2cc(Br)ccc21` (configuration not stated), the Potency result is “inactive”.

Regarding `CCc1nnc(NC(=O)/C=C/c2ccc(C)o2)s1`, the Potency is 11.2 µM (active).

Turning to `CC(O)c1ccc(OCCN(C)c2ccccn2)cc1` (configuration not stated), the Potency was 11.2 µM (active).

For `COc1ccc2c(c1)c(=O)c(S(=O)(=O)c1ccc(F)cc1)cn2CC(=O)Nc1ccc(C)cc1C`, the Potency result is “inactive”.
